For one sequence, binding signal results are on record in article PMC7862700, “An all-to-all approach to the identification of sequence-specific readers for epigenetic DNA modifications on cytosine”.

Common to all, as to assay: DAPPL (digital affinity profiling via proximity ligation, sequencing); 10 mM Tris-HCl pH 7.5, 50 mM NaCl, 1 mM DTT, 4% glycerol, room temperature, 30 min; GST-TFs on glutathione beads, 16-mer random dsDNA library, 0.1% formaldehyde crosslink after washing; high values mean tight binding
Holding throughout (settings): protein: recombinant; tags: N-terminal GST; dsDNA, one strand shown

One experiment deals with T1, FLI1 (Homo sapiens, UniProt Q01543 1-452).
T1 sequence: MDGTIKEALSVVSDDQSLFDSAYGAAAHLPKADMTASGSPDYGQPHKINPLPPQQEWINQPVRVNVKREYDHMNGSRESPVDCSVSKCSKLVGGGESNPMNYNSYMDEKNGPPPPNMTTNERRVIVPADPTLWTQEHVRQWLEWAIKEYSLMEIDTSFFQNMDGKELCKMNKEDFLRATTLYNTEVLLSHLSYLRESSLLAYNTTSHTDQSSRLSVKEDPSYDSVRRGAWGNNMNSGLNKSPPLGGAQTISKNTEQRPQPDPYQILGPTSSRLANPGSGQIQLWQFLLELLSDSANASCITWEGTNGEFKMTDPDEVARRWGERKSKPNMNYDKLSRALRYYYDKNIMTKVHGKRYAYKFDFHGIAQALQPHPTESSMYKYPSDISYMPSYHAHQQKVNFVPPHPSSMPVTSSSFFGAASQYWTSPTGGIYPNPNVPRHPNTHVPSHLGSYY
The procedure, abridged:
(§1)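 Sequencing on an Illumina NextSeq500 followed washing, crosslinking with 0.1% formaldehyde, proximity ligation (BsaI/T4 ligase, 1 h, 37 °C) and PCR amplification of pools that had been incubated for 30 min at room temperature with 200 nmole of a random double-stranded 16-mer DNA library in Tris/NaCl/DTT/glycerol buffer. Each pool held DNA-barcoded human transcription factors, expressed in yeast as GST fusions and captured on glutathione beads, plus a tag-only sample. Binding signal is a hexamer's read frequency for a factor divided by its frequency in the tag-only sample.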

The target in a further experiment is T2, ELK1 (Homo sapiens, UniProt P19419 1-428).
T2 sequence: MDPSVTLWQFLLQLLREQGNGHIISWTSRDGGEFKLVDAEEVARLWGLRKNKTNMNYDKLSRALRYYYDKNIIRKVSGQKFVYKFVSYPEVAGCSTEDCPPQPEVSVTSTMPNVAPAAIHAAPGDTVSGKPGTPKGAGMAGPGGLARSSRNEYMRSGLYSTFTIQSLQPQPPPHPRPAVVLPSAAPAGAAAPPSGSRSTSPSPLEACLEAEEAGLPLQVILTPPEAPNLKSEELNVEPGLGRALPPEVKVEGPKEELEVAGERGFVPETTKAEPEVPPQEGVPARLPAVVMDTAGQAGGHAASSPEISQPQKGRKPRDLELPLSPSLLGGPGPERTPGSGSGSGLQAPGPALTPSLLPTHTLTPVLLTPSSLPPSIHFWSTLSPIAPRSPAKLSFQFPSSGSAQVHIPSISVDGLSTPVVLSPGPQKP
The procedure, abridged:
as §1

For the next experiment, the target named is T3, GABPA (Homo sapiens, UniProt Q06546 1-454).
T3 sequence: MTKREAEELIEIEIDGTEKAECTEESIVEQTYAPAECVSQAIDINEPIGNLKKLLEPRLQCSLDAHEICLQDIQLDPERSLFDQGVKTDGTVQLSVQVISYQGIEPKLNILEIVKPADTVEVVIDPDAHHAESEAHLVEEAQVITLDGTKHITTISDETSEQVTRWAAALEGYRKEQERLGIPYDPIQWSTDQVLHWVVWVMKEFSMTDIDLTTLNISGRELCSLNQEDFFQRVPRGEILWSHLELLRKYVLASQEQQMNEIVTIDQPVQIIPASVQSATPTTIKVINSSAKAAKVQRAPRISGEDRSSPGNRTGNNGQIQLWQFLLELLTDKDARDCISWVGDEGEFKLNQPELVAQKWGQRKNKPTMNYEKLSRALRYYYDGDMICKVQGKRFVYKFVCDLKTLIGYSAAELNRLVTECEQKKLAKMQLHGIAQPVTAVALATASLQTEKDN
The procedure, abridged:
as §1

Another experiment addresses T4, ERG (Homo sapiens, UniProt P11308 1-479).
T4 sequence: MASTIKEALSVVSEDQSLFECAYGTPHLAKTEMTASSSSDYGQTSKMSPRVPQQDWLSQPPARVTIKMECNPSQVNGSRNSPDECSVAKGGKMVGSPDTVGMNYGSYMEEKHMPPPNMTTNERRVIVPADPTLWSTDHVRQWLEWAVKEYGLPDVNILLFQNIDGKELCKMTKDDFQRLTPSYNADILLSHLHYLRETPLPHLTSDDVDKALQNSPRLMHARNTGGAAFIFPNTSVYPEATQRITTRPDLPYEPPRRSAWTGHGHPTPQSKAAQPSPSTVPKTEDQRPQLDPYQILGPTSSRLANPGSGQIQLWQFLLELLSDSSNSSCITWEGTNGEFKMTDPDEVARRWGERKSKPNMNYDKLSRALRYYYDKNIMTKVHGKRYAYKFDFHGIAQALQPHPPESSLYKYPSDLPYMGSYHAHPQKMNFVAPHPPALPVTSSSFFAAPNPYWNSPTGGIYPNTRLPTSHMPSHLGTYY
The procedure, abridged:
as §1

The target in another experiment is ELF1 (Homo sapiens, UniProt P32519 1-619). The procedure, abridged:
as §1

In the next experiment the target is T5, EHF (Homo sapiens, UniProt Q9NZC4 1-300).
T5 sequence: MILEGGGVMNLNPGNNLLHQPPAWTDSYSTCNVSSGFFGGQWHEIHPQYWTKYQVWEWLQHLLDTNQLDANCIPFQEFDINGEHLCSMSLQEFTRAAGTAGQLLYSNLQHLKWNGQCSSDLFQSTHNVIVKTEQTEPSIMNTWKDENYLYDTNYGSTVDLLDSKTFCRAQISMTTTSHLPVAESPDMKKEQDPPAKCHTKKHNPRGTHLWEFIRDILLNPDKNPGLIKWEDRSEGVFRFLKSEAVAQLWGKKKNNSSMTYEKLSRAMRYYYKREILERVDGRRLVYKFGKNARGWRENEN
The procedure, abridged:
as §1

Another experiment deals with SPI1 (Homo sapiens, UniProt P17947 1-270). The procedure, abridged:
as §1

Another experiment has as its target SPIB (Homo sapiens, UniProt Q01892 1-262). The procedure, abridged: as §1
Another experiment concerns the target T6, ELK3 (Homo sapiens, UniProt P41970 1-407).
T6 sequence: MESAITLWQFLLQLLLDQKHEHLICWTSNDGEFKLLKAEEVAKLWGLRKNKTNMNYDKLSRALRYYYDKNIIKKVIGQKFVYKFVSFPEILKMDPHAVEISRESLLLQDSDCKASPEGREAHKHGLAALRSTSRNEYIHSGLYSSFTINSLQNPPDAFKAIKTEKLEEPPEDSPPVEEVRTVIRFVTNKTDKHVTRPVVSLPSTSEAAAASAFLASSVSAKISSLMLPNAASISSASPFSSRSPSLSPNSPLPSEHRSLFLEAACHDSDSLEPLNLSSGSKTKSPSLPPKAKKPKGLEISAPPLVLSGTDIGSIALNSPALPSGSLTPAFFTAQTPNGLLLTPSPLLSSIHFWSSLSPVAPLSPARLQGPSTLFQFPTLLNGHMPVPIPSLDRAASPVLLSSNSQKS
The procedure, abridged: as §1

Another experiment has as its target T7, FEV (Homo sapiens, UniProt Q99581 1-238).
T7 sequence: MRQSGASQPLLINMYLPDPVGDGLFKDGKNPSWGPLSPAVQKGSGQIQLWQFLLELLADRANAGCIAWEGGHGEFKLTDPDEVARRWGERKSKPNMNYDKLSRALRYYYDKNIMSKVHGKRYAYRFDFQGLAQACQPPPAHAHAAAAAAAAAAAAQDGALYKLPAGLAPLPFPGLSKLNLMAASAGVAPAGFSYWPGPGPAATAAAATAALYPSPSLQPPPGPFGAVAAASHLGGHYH
The procedure, abridged:
as §1

Another experiment addresses ETV5 (Homo sapiens, UniProt P41161 1-510). The procedure, abridged:
as §1

For the next experiment, the target named is T8, SPIC (Homo sapiens, UniProt Q8N5J4 1-248).
T8 sequence: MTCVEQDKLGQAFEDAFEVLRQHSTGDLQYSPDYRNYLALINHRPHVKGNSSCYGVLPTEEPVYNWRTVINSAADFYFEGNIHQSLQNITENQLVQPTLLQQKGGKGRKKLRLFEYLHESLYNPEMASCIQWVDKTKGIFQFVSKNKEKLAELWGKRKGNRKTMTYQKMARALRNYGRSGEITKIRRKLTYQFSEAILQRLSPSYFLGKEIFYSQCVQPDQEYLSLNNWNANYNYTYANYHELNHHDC
The procedure, abridged:
as §1

In the next experiment the target is ELF4 (Homo sapiens, UniProt Q99607 1-663). The procedure, abridged: as §1
Sequence of ELF4 (Q99607 whole entry): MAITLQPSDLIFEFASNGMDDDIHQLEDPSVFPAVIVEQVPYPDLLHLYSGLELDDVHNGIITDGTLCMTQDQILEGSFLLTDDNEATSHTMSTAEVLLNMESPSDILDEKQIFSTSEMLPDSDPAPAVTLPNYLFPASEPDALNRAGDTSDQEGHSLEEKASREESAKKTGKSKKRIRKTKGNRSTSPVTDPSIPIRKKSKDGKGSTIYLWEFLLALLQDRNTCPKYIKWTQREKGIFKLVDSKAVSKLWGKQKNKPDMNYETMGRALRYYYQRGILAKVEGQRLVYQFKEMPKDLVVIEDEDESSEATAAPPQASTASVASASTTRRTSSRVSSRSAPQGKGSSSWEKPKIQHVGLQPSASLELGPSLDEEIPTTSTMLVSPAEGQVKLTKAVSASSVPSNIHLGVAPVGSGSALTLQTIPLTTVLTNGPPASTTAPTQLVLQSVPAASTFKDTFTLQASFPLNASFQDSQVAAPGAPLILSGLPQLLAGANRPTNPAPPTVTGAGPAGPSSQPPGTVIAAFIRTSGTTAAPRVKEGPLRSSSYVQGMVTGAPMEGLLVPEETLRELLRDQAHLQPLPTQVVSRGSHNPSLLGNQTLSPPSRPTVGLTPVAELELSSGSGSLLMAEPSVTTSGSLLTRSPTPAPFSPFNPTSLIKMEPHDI
The target in a further experiment is ETV1 (Homo sapiens, UniProt P50549 1-477). The procedure, abridged: as §1
Sequence of ETV1 (P50549 whole entry): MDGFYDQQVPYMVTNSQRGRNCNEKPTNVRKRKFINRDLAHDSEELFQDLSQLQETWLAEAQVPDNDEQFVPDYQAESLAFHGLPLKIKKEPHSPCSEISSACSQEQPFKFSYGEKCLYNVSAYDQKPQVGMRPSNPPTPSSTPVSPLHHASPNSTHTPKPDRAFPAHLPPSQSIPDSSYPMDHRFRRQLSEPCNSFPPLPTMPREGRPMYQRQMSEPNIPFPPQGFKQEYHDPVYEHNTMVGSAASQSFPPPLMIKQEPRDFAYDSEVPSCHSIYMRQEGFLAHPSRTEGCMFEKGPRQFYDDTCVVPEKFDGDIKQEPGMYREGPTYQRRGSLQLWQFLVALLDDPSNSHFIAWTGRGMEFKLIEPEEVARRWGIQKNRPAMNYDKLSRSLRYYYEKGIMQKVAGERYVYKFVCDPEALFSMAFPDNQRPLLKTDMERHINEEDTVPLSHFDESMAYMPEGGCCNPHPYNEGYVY
In the next experiment the target is T9, ERF (Homo sapiens, UniProt P50548 1-548).
T9 sequence: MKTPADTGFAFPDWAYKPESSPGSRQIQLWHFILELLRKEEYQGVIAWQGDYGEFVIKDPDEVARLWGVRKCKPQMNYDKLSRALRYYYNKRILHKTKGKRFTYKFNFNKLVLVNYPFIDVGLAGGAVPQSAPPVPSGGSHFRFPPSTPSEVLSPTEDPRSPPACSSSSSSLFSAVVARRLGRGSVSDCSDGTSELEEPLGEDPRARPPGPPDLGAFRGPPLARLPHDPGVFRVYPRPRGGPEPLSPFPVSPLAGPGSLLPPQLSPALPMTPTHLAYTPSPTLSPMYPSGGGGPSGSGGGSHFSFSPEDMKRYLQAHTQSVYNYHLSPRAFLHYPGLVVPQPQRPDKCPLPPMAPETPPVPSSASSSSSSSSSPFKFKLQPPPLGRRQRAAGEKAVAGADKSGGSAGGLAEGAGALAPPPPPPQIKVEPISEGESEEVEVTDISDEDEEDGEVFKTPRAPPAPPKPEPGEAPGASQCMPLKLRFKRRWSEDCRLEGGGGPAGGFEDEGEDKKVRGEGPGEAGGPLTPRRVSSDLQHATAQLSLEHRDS
The procedure, abridged:
as §1

The target of another experiment is T10, ETV3L (Homo sapiens, UniProt Q6ZN32 1-361).
T10 sequence: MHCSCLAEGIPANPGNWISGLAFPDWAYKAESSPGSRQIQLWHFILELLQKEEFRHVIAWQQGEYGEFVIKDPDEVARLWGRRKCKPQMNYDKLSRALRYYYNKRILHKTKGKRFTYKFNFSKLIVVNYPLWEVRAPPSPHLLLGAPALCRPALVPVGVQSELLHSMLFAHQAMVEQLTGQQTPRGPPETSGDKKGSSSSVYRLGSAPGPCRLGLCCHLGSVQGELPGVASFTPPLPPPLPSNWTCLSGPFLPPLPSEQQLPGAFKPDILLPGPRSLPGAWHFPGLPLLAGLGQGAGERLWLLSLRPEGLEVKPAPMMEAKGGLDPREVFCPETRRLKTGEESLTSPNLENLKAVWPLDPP
The procedure, abridged:
as §1

The next experiment concerns the target T11, ETS2 (Homo sapiens, UniProt P15036 1-469).
T11 sequence: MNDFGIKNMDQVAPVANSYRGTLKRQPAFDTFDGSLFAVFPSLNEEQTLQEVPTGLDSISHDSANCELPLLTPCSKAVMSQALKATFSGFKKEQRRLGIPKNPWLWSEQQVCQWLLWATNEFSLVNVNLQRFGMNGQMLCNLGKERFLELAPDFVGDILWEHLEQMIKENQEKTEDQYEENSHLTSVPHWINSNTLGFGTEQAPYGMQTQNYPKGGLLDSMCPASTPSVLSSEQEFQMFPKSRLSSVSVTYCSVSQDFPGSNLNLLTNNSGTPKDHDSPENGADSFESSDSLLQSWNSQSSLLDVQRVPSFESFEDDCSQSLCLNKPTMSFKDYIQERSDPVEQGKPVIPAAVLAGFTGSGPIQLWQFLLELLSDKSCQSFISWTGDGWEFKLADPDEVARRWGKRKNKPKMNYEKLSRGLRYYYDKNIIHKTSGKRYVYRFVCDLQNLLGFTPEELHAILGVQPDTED
The procedure, abridged:
as §1

The target of the next experiment is T12, ELF5 (Homo sapiens, UniProt Q9UKW6-2 1-255).
T12 sequence: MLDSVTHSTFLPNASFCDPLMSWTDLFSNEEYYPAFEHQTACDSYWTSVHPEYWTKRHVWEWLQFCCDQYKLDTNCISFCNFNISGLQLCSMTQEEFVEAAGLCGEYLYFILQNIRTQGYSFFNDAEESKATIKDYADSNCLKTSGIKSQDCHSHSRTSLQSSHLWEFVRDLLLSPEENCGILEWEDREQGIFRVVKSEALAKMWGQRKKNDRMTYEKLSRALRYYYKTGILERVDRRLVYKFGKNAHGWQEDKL
The procedure, abridged:
as §1

The next experiment addresses T13, ETV3 (Homo sapiens, UniProt P41162-2 1-143).
T13 sequence: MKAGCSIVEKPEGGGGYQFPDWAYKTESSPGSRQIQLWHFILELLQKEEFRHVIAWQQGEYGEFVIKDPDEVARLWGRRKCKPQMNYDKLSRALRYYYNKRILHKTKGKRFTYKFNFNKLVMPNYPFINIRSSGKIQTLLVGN
The procedure, abridged:
as §1

The target in a further experiment is ETV6 (Homo sapiens, UniProt P41212 1-452). The procedure, abridged:
as §1

Sequence of ETV6 (P41212 whole entry): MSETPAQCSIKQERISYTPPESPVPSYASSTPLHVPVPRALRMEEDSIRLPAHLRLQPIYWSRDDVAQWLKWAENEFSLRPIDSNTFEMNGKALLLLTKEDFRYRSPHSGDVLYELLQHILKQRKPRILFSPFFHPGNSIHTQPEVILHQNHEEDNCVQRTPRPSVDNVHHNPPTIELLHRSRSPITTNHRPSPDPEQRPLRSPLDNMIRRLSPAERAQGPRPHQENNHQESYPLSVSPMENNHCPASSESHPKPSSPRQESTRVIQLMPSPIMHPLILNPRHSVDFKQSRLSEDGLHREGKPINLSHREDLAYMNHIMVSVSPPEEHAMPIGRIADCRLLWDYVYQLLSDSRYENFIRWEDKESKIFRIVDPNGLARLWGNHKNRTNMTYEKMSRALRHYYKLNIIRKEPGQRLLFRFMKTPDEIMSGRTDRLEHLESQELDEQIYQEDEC
Sequence of ETV5 (P41161 whole entry): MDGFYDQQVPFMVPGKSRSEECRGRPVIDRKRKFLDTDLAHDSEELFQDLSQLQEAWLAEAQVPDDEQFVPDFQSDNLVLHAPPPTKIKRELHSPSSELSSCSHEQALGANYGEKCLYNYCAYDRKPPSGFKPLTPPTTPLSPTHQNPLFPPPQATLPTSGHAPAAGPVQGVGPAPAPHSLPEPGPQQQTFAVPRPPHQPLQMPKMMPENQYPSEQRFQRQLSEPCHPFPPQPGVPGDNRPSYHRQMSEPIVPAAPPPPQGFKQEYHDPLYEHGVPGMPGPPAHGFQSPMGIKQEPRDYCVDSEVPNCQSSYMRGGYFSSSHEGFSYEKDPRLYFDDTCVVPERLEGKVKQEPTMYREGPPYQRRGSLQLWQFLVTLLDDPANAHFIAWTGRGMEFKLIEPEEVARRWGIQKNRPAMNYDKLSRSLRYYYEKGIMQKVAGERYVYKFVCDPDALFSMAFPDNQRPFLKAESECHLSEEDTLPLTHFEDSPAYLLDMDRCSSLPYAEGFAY
Sequence of SPIB (Q01892 whole entry): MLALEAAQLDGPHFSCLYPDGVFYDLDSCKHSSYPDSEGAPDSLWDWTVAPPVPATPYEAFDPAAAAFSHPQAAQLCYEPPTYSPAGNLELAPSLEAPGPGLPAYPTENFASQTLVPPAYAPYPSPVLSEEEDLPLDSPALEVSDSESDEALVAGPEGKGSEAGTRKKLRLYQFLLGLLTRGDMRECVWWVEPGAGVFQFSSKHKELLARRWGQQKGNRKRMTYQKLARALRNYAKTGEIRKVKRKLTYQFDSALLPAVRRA
Sequence of ELF1 (P32519 whole entry): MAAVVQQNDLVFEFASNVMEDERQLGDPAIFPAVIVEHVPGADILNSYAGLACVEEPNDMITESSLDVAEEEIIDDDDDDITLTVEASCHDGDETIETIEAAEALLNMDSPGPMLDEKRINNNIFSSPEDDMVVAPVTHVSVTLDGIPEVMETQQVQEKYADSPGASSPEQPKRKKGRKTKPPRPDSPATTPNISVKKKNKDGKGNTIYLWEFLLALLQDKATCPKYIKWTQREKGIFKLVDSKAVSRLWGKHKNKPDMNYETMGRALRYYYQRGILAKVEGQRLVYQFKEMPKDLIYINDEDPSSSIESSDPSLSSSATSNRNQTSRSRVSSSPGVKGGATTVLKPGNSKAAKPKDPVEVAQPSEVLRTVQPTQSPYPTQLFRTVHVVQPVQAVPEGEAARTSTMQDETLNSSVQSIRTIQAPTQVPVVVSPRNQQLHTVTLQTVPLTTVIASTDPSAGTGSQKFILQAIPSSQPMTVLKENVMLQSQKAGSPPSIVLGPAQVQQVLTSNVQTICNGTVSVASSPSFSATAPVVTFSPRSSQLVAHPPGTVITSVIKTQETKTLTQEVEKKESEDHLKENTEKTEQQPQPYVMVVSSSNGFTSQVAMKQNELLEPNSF

In the case of ATGGTG, the binding signal in the experiment with FLI1 was 1.17 fold enrichment (6-mer frequency, TF over GST control); with ELK1, 1.27 fold enrichment (6-mer frequency, TF over GST control); with GABPA, 1.1 fold enrichment (6-mer frequency, TF over GST control); in the experiment with ERG, 1.19 fold enrichment (6-mer frequency, TF over GST control); with ELF1, 1.13 fold enrichment (6-mer frequency, TF over GST control); in the experiment with EHF, 1.17 fold enrichment (6-mer frequency, TF over GST control). Moreover, the binding signal is 1.07 fold enrichment (6-mer frequency, TF over GST control) with SPI1; 1.01 fold enrichment (6-mer frequency, TF over GST control) in the experiment with SPIB; 1.02 fold enrichment (6-mer frequency, TF over GST control) with ELK3; 1.06 fold enrichment (6-mer frequency, TF over GST control) in the experiment with FEV; 1.18 fold enrichment (6-mer frequency, TF over GST control) with ETV5; 1.2 fold enrichment (6-mer frequency, TF over GST control) with SPIC. Besides, the binding signal with ELF4 was 1.14 fold enrichment (6-mer frequency, TF over GST control); with ETV1 it was 1.11 fold enrichment (6-mer frequency, TF over GST control); in the experiment with ERF, 1.13 fold enrichment (6-mer frequency, TF over GST control); in the experiment with ETV3L, 1.04 fold enrichment (6-mer frequency, TF over GST control); in the experiment with ETS2 it was 1.14 fold enrichment (6-mer frequency, TF over GST control); with ELF5, 1.02 fold enrichment (6-mer frequency, TF over GST control). In addition, the binding signal with ETV3 is 1.04 fold enrichment (6-mer frequency, TF over GST control); with ETV6, 1.11 fold enrichment (6-mer frequency, TF over GST control).
